Screens as filed in PubChem.
Hits are enriched below; roughly 18% of the tested compounds scored in any of these assays.
IL1B secr inh: inflammasome signaling inhibition, IL-1 beta readout | 360,000 tested, 4.7% active | activity change, % at 57.5 µM | THP-1 LPS/ATP IL-1B secretion, AlphaLISA, 16 h; hits give low values; in the data active = activity change below about -50%; inconclusive = mostly about -30% to -49%
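Secreted IL-1B measured by AlphaLISA bead assay after 16 h compound exposure of THP-1 cells; compounds (final up to 57.5 uM) added 1 h before LPS (250 ng/mL) and ATP (1.25 mM) stimulation; lower signal means less secretion.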
HepG2 viability: counter-screen for TGF-b inhibitors: cytotoxicity in HepG2 cells; HepG2 CAGA-GFP viability, ATP luminescence, 18 h; Potency, µM (series often up to 46.1 µM), actives largely listed as cytotoxic; 410,000 tested, 0.76% active; AID 588856
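HepG2 CAGA-GFP cells (1000/well, DMEM with 1% FBS) received compound, then TGF-beta at 500 pg/mL final, and were incubated 18 hours at 37 degrees C. Viability was read by CellTiter-Glo luminescence. Media-only wells were set as complete cell-killing and DMSO as no toxicity.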
DT40 TDP1 no CPT: qHTS for Inhibitors of human tyrosyl-DNA phosphodiesterase 1 (TDP1): qHTS in cells in absence of CPT. Potency, µM (top dose mostly 46.2 µM), usual class: inhibitors. AID 686978, 2013. DT40 Tdp1-/- hTDP1 cells, no CPT, ATP luminescence, 48 h. 420,000 tested, 15% active; also: nearly all actives have a fitted effect of over 55% in size
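Camptothecin absent (DMSO only). Human TDP1-complemented DT40 knockout cells, 400 cells/well, 37 °C for minimum 48 hr; ATP measured via CellTiter-Glo, 30 min dark incubation, luminescence.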
TDP1 inh: TDP1 (human) enzyme inhibition; AID 485290; Potency, µM (highest dose often 130 µM), hits mostly inhibitors; recombinant TDP1, AlphaScreen DNA substrate cleavage; 350,000 tested, 0.28% active; also: nearly all actives have a fitted effect of over 40% in size
Target sequence (Q9NUW8 whole entry, looked up): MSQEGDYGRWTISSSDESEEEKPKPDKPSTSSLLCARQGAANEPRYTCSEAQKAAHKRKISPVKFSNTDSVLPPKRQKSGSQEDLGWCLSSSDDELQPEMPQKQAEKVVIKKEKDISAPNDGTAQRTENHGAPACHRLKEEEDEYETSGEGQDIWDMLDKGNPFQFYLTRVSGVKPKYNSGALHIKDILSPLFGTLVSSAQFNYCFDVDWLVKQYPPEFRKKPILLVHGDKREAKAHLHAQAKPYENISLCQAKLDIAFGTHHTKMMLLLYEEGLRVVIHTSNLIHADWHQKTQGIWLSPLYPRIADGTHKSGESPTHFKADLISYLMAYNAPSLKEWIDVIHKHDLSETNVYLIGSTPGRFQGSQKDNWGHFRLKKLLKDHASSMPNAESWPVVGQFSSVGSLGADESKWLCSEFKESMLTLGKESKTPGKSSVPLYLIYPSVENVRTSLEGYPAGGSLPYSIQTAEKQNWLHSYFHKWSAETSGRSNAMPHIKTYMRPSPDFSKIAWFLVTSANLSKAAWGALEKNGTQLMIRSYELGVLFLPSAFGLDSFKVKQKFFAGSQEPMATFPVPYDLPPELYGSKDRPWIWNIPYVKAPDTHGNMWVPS
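Steps: enzyme plus compound, 15 min RT; add biotin/phosphotyrosine-FITC oligonucleotide (15 nM final), react 5 min; add donor/acceptor beads (10 ug/ml final), 10 min; read AlphaScreen. Tdp1 at 1 nM final.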
TDP1 cell CPT: growth inhibition of DT40 Tdp1-/-;hTDP1 cells with camptothecin (screen for TDP1 inhibitors); Potency, µM (titrated, usually from 46.2 µM), actives largely listed as inhibitors; AID 686979; chicken DT40 Tdp1-/-;hTDP1 cells + 20 nM CPT, ATP luminescence, 48 h; 420,000 tested, 12% active; also: nearly all actives have a fitted effect of over 55% in size
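Chicken DT40 Tdp1-/- cells complemented with human TDP1, 400 cells/well, exposed to compounds plus 20 nM camptothecin for at least 48 h at 37 C; viability read as ATP content by CellTiter-Glo luminescence.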
TGFb inhibitor: blocks TGF-b signaling. AID 588855. 410,000 tested, 1.2% active. Potency, µM (top dose mostly 46.1 µM), hits mostly inhibitors. HepG2 CAGA-GFP TGF-b/SMAD3 reporter, GFP fluorescence, 18 h; TGF-beta stimulated, 500 pg/mL final; also: nearly all actives have a fitted effect of over 65% in size
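TGF-beta reporter screen: HEPG2 CAGA-GFP, 1% FBS, 500 pg/mL TGF-beta final, 18 h; per-cell GFP summed per well; curves fitted and categorized by class.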
Of the large screens only hits and unclear results are named; the others gave an inactive call. Unless noted, calls follow the shape of the dose curve; as a rule, active = well fitted curve in the direction sought with a large enough effect; inconclusive = small, poorly fitted or top-dose-only effect, or another doubt; inactive = no such curve, though single readings can be large; an effect the other way counts as inactive or inconclusive.

O=C(CCSc1nc(-c2ccco2)cc(C(F)(F)F)n1)N1CCCc2ccccc21	DT40 TDP1 no CPT 16µM, TDP1 cell CPT inconclusive, TGFb inhibitor inconclusive
COc1cccc(C(=O)N/N=C/C(Br)=C/c2ccccc2)c1	IL1B secr inh -75, DT40 TDP1 no CPT 2.9µM, TDP1 cell CPT 1.8µM, TGFb inhibitor inconclusive
Cc1ccc(-c2nnc(Nc3ccc(Br)cc3)c3ccccc23)cc1S(=O)(=O)N1CCCCC1	DT40 TDP1 no CPT inconclusive (no result: IL1B secr inh)
COc1ccc(-c2ccc(C3C4C=CCC(C)C4C(=O)N3Cc3ccccc3)c(F)c2)cc1OC (centres undefined)	none (no result: IL1B secr inh, DT40 TDP1 no CPT, TDP1 cell CPT)
C/C(=N\NC(=O)C1CCCC1)c1ccc(NC(=O)C(F)(F)F)cc1	IL1B secr inh inconclusive, TGFb inhibitor 11µM (no result: TDP1 inh)
CCCc1[nH]nc2c1C(c1ccc(O)c(OC)c1)C(C#N)=C(N)O2 (centres undefined)	IL1B secr inh -67
OC(c1ccc(Cl)c(Cl)c1)c1ncc(-c2ccc(C(F)(F)F)cc2)[nH]1 (centres undefined)	IL1B secr inh inconclusive, DT40 TDP1 no CPT 16µM, TDP1 cell CPT inconclusive, TGFb inhibitor inconclusive (no result: TDP1 inh)
O=C1CCSc2ccc(Cl)cc2N1Cc1ccc(Cl)cc1	IL1B secr inh inconclusive, DT40 TDP1 no CPT 29µM, TDP1 cell CPT inconclusive, TGFb inhibitor inconclusive
CC(C)NC(=O)C1Cc2c(-c3ccc4c(c3)OCO4)ccnc2O1 (centres undefined)	DT40 TDP1 no CPT inconclusive, TDP1 cell CPT inconclusive (no result: TDP1 inh)
COC(=O)c1ccc(NCc2cc(O)ccc2O)cc1O	IL1B secr inh -104.2, DT40 TDP1 no CPT 3.26µM, TDP1 cell CPT 5.17µM, TGFb inhibitor inconclusive (no result: TDP1 inh)
CCCCCOc1c(Cl)cc(C(=O)N(Cc2ccc(C)o2)C2CCS(=O)(=O)C2)cc1Cl (centres undefined)	DT40 TDP1 no CPT 16µM, TDP1 cell CPT 18µM, TGFb inhibitor 18µM (no result: IL1B secr inh)
Cc1ccc(CCNc2nc3ccccc3c3nc(-c4cccnc4)nn23)cc1	DT40 TDP1 no CPT inconclusive (no result: IL1B secr inh)
O=C(Nc1ccc2nc(-c3cccs3)[nH]c2c1)c1ccco1	DT40 TDP1 no CPT inconclusive, TDP1 cell CPT inconclusive
O=C(c1ccc(Cl)c([N+](=O)[O-])c1)N(Cc1ccccc1)C1CCS(=O)(=O)C1 (centres undefined)	DT40 TDP1 no CPT inconclusive
COc1ccc(N(CC(=O)N2CCN(c3cccc(OC)c3)CC2)S(=O)(=O)c2c(C)noc2C)cc1	DT40 TDP1 no CPT inconclusive, TDP1 cell CPT inconclusive, TGFb inhibitor inconclusive (no result: IL1B secr inh)
Cc1ccc(C(=O)c2ccccc2C(=O)OCC(=O)Nc2cccc([N+](=O)[O-])c2)cc1	DT40 TDP1 no CPT inconclusive, TDP1 cell CPT 18µM, TGFb inhibitor inconclusive
S=C(Nc1cccc(Cl)c1)NC1CCCCC1	none
CCC(=O)N1CCc2cc(Br)cc(S(=O)(=O)N3CCCC(C(=O)NCc4ccc(C)cc4)C3)c21 (centres undefined)	DT40 TDP1 no CPT 16.4µM, TDP1 cell CPT 16.4µM (no result: IL1B secr inh)
CC(=O)Nc1ccc(C(=O)CSc2nccc(=O)[nH]2)cc1	none
CC(=O)N1CCc2cc(Br)cc(S(=O)(=O)N3CCCCCC3)c21	none
CCN1C(=O)[C@@H]2[C@H](C1=O)[C@@H]1C[C@H]3C(=O)N(CC)C(=O)[C@H]3[C@@H]3C1=C(C(=O)N1C(=O)O/C(=N\CC4CC4)[C@]31C)[C@@H]2C	none (no result: IL1B secr inh, HepG2 viability, DT40 TDP1 no CPT, TDP1 cell CPT, TGFb inhibitor)
CC(C)Cn1c(N)c(C(=O)COC(=O)/C=C/c2cccs2)c(=O)n(C)c1=O	DT40 TDP1 no CPT 16.4µM, TDP1 cell CPT inconclusive
COn1c(=O)c(-c2cccs2)[n+]([O-])c2ccccc21	DT40 TDP1 no CPT 12µM, TDP1 cell CPT 16µM
CCCC(c1nnnn1Cc1ccc2c(c1)OCO2)N1CCC(C(N)=O)CC1 (centres undefined)	HepG2 viability 20µM, DT40 TDP1 no CPT inconclusive
O=C(NNC(=O)C1CCN(S(=O)(=O)c2ccccc2)CC1)c1ccccc1O	DT40 TDP1 no CPT 26µM, TDP1 cell CPT 7.3µM
CN(Cc1ccccc1)C(=O)c1cccc(NC(=O)Cc2cccc(NC(=O)C3CCN(C(=O)C4CC4)CC3)c2)c1	DT40 TDP1 no CPT inconclusive, TDP1 cell CPT inconclusive (no result: TDP1 inh)
C=CCSc1nc2c(N)ncnc2n1C1OC(CO)C(O)C1O (centres undefined)	none (no result: TDP1 inh)
COc1ccc2ccccc2c1CNC(C)CCc1ccccc1 (centres undefined)	DT40 TDP1 no CPT inconclusive, TDP1 cell CPT 9.2µM, TGFb inhibitor inconclusive (no result: IL1B secr inh)
Cc1ccc(-c2nnc(SCC(=O)NC3CCCC3)n2N)cc1	none
O=C(NCC1CCCC(CNC(=O)Nc2ccc(Cl)cn2)C1)Nc1ccc(Cl)cn1 (centres undefined)	IL1B secr inh -83, DT40 TDP1 no CPT inconclusive, TDP1 cell CPT inconclusive, TGFb inhibitor inconclusive
CCCCCCCCCCOC(=O)Cn1c(COc2cccc(C)c2)[n+](C)c2ccccc21	IL1B secr inh -96.5, DT40 TDP1 no CPT 4.61µM, TDP1 cell CPT 7.31µM, TGFb inhibitor inconclusive (no result: TDP1 inh)
